The values that follow come from PubChem BioAssay (NCATS).

Molecules are shown by their SMILES. Inconclusive results are not listed. Active and inactive are the calls of the source. Calls come from the whole dose curve; as a rule, active = well fitted curve in the direction sought with a large enough effect; inconclusive = small, poorly fitted or top-dose-only effect, or another doubt; inactive = no such curve, though single readings can be large; an effect the other way counts as inactive or inconclusive.

Experiment [1] concerns the target Luciferin 4-monooxygenase (Photinus pyralis) (UniProt P08659). Briefly: Firefly luciferase counterscreen qHTS: Assay Interference Panel against the NCATS CANVASS Library (AID 1347363). Note: series mostly up to about 57 µM. In outline:
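Purified P. pyralis luciferase (0.04 ug/mL, 4x reagent) added to Tris-acetate buffer with 0.013 mM D-luciferin, 0.013 mM ATP and 13.3 mM Mg-acetate; compounds preincubated 15 min, then luminescence read after 5 min, RT.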
(A counterscreen serves to expose hits that act by an unwanted route or on another target.)

Experiment [2] is described as follows: KB-8-5-11 Cancer Cell Toxicity qHTS against the NCATS CANVASS Library (AID 1347364). Note: potency is the fitted concentration of half-maximal effect; nearly all actives have a fitted effect of over 75% in size. To be noted: KB-8-5-11 MDR cells viability, CellTiter-Glo, 72 h. In short, it runs like this: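 Luminescent ATP signal (CellTiter-Glo, 10 min at room temperature) measured cell survival of KB-8-5-11 after 72 hr compound treatment. For confirmation, the cells were also grown with 1uM tariquidar.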
(Quantitative high-throughput screening tests each substance at several concentrations.)

Experiment [3] in a line: SDT Cancer Cell Toxicity qHTS against the NCATS CANVASS Library (AID 1347365). Note: potency is the fitted concentration of half-maximal effect; nearly all actives have a fitted effect of over 60% in size. To be noted: SDT dog glioma viability, ATP luminescence, 72 h. In outline: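 Canine SDT glioma cell toxicity was scored by ATP-dependent luminescence after a 72 hr incubation with an 11-point compound series.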
Experiment [4] is described as follows: qHTS for ATAD5 Agonist screened against the NCATS CANVASS Library (AID 1347367).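 Note: luciferase reporter driven by ATAD5 which rises upon DNA damage.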 In short, it runs like this:
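Step one plated reporter cells and let them acclimate 5hr. Step two pinned compounds with MMS as positive and 0.46% DMSO as negative control. After 16hr incubation, fluorescence viability then luminescence were read.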

Experiment [5] can be described thus: G06 Cancer Cell Toxicity qHTS against the NCATS CANVASS Library (AID 1347368). Note: potency is the fitted concentration of half-maximal effect; nearly all actives have a fitted effect of over 60% in size. Conditions: G06 dog glioma cells, viability ATP luminescence, 72 h. In outline:
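Quantitative HTS in G06 cells (dog glioma): 72 hr treatment, 11 concentrations, then ATP-based luminescent viability readout; bortezomib 0.1 nM–4.6 uM final as reference.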

The nature of experiment [6]: MCF7 Cancer Cell Toxicity qHTS against the NCATS CANVASS Library (AID 1347369). Note: potency is the fitted concentration of half-maximal effect. To be noted: MCF7 viability, ATP luminescence (CellTiter-Glo), 72 h. In short, it runs like this: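 Cytotoxicity is measured by ATP content: MCF7 cells at 500 per well receive an 11-point compound series and, after 72 hr at 37C, are lysed with CellTiterGlo for luminescence.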
Experiment [7] is described as follows: J3T Cancer Cell Toxicity qHTS against the NCATS CANVASS Library (AID 1347371). Note: potency is the fitted concentration of half-maximal effect. To be noted: J3T dog glioma viability, ATP luminescence, 72 h. In outline:
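ATP-based cytotoxicity in canine J3T cells: 72 hr exposure at 37C, 11-point titration, CellTiterGlo luminescent detection.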

The target of experiment [8] is Nuclear receptor subfamily 1 group I member 3 (Homo sapiens) (UniProt Q14994). The experiment in a line: qHTS for Constitutive Androstane Receptor (CAR) Antagonist screened against the NCATS CANVASS Library (AID 1347372).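 Note: cells stimulated with 50 nM CITCO agonist so inhibition reflects antagonism; luciferase from CYP2B6 promoter reporter driven by hCAR in HepG2 cells; series mostly up to about 46 µM.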 In outline:
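Luminescence readout (ONE-Glo, 30 min RT) of CYP2B6-2.2kb reporter in HepG2-hCAR cells after 24hr, 37C treatment with compound against 50 nM CITCO; CellTiter-Fluor viability read beforehand.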

Experiment [9] has the same target. The experiment in a line: qHTS for Constitutive Androstane Receptor (CAR) Agonist screened against the NCATS CANVASS Library (AID 1347373).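 Note: every well also contained 1.5 µM PK11195 alongside the test compound.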 In short, it runs like this:
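In an 11-point concentration series, compounds were incubated 24hr with HepG2 cells carrying hCAR and a CYP2B6-2.2kb reporter, with PK11195 at 1.5uM final. A CellTiter-Fluor viability read preceded the ONE-Glo luminescence read.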

The nature of experiment [10]: 10-beta competent E. coli microbial cell viability qHTS against the NCATS CANVASS Library (AID 1347376). Note: series mostly up to about 46 µM. In short, it runs like this:
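Overnight 37C exposure of 10-beta E. coli (0.2 OD) to an 11-point concentration series; ATP-based luminescence after 20 min room-temperature reagent incubation; daunomycin as control.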

Experiment [11] can be described thus: DH5-alpha competent E. coli microbial cell viability qHTS against the NCATS CANVASS Library (AID 1347377). In short, it runs like this: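 Overnight incubation at 37C, 5% CO2 of E. coli DH5-alpha (diluted to 0.2 OD) with compounds precedes BacTiter-Glo addition. Luminescence, acquired after 20 min at room temperature, reflects viable-cell ATP.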
Experiment [12] can be described thus: qHTS for H2AX Agonists against the NCATS CANVASS Library (AID 1347378).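 Note: phospho-H2AX S139 level in CHO-K1 lysates by TR-FRET emission ratio; potency is the fitted concentration of half-maximal effect.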 Conditions: CHO-K1 H2AX phosphorylation, HTRF TR-FRET, 3 h. In outline: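 Following overnight seeding, CHO-K1 cells are incubated with a concentration series of compound for 3 hr at 37C (final DMSO 0.76%). Cells are then lysed, detection antibodies added, and emission ratio 665/620 nm recorded after 24 hr at room temperature.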

Experiment [13] is described as follows: qHTS for Inflammasome Signaling Inhibitors: IL-1-beta AlphaLISA screen against the NCATS CANVASS Library (AID 1347379).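 Note: human THP-1 cells primed with LPS then triggered with ATP; secreted IL-1B measured as AlphaLISA emission at 615 nm; potency is the fitted concentration of half-maximal effect.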 Conditions: THP-1 LPS/ATP, IL-1B AlphaLISA secretion, 16 h. In outline:
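THP-1, 1 hr compound pre-incubation, then LPS 250 ng/mL + ATP 1.25 mM (final); 16 hr total with compound; IL-1B AlphaLISA, ex 680/em 615 nm; 11-point qHTS, up to 57.5 uM final.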

Experiment [14] can be described thus: Inflammasome Signaling qHTS Counterscreen: IL-1-beta AlphaLISA counterscreen against the NCATS CANVASS Library (AID 1347381).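 Note: cell-free check with purified IL-1β in medium and no THP-1 cells; series mostly up to about 57 µM.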 In outline:
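Here, no cellular stimulation occurs; compounds in an 11-point series meet 4 pg purified IL-1-beta directly. Bead-based AlphaLISA detection follows (1 h acceptor/antibody, then 30 min donor, dark, room temperature), with excitation at 680 nm.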

The nature of experiment [15]: qHTS assay for small molecule disruptors of mitochondrial membrane potential screened against the NCATS CANVASS Library (AID 1347389). Note: potency is the fitted concentration of half-maximal effect; nearly all actives have a fitted effect of over 60% in size. Conditions: HepG2 mitochondrial membrane potential, m-MPI red/green ratio, 1.5 h. In short, it runs like this:
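Cells (HepG2) seeded the day before received compound or DMSO for 1 hr, then Mito-MPS dye for 30 min at 37C; emission at 590 nm over 535 nm gave the polarization signal.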

Experiment [16] is described as follows: Secretion counterscreen for inhibitors of the SERCaMP assay screened against the NCATS CANVASS Library (AID 1347390).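 Note: light from luciferase secreted into medium read as a measure of general secretion; potency is the fitted concentration of half-maximal effect.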 Conditions: SH-SY5Y constitutive GLuc secretion, luminescence, 20 h. In short, it runs like this: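 Counterscreen identifying compounds that disrupt secretion, using SH-SY5Y cells with a constitutively secreted Gaussia luciferase reporter. A 20 h compound exposure (top 77 uM) precedes luminescent detection with coelenterazine.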

The nature of experiment [17]: qHTS for activators of Nrf2/ARE signaling pathway screened against the NCATS CANVASS Library (AID 1347391). Note: potency is the fitted concentration of half-maximal effect; nearly all actives have a fitted effect of over 60% in size. Conditions: ARE-bla HepG2, beta-lactamase reporter, 16 h. In short, it runs like this:
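Activation of Nrf2/ARE was scored in ARE-bla HepG2 cells after 16 h compound exposure using CCF4 beta-lactamase fluorescence ratio readings.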

Experiment [18] in a line: qHTS for inhibitors of ER calcium dysfunction: SERCaMP assay screened against the NCATS CANVASS Library (AID 1347393). Note: potency is the fitted concentration of half-maximal effect; nearly all actives have a fitted effect of over 40% in size. Conditions: SH-SY5Y GLuc-SERCaMP secretion, thapsigargin, luminescence. In outline: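 SH-SY5Y GLuc-SERCaMP, 1000 cells/well, 4 h attach; cpd 16 h, 37C/5% CO2; thapsigargin (added as 6x 600 nM) 4 h; coelenterazine; luminescence. Reduced reporter release = ER Ca stabilization.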

The nature of experiment [19]: Vero-766 cells viability qHTS against the NCATS CANVASS Library: Counterscreen for Zika virus inhibition assay (AID 1347394). Conditions: Vero 766 viability, CellTiter-Glo luminescence, 72 h. In outline: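 This cytotoxicity counterscreen uses African green monkey Vero 766 cells in the absence of Zika virus. Compounds are incubated with cells for 72 h, and ATP-based luminescence reports viability.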

A short description of experiment [20]: qHTS for inhibitors of Wild type Zika virus screened against the NCATS CANVASS Library (AID 1347396).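 Note: ATP luminescence of surviving cells so rescue from viral cell killing; series mostly up to about 46 µM.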 In short, it runs like this:
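Using ATP-based luminescence (CellTiter Glo), this screen scores rescue of Vero 766 cells from wild-type Zika killing at 72 h post-infection. Compounds are tested in a concentration series.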

Sequence of Nuclear receptor subfamily 1 group I member 3 (Homo sapiens) (Q14994 whole entry, looked up): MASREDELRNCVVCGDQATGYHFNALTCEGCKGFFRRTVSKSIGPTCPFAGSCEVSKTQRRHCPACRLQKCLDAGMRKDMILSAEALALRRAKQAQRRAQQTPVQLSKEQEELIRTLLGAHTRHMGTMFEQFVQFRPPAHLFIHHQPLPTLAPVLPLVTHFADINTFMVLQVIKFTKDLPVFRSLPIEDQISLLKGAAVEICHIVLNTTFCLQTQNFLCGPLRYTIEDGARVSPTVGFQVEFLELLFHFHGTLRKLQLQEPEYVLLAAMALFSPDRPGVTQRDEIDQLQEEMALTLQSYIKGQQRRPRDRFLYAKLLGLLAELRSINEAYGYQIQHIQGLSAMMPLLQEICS
Sequence of Luciferin 4-monooxygenase (Photinus pyralis) (P08659 whole entry, looked up): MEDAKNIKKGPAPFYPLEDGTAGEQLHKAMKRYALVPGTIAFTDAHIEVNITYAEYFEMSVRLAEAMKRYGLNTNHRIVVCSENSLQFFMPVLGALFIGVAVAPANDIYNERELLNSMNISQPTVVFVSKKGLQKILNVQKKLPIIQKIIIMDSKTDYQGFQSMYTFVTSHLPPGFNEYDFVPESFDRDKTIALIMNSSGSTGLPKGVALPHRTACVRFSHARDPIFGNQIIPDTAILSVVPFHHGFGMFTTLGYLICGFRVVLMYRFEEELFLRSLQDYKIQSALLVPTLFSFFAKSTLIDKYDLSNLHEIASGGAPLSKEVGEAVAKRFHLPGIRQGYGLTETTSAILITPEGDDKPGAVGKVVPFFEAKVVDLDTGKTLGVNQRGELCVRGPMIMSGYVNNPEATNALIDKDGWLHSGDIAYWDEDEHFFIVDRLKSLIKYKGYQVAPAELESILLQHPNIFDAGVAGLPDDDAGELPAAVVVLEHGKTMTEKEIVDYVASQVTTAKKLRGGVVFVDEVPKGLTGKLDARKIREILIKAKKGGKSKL

In the case of `C=C1C(=O)O[C@H]2[C@H]1CC/C(C)=C/CC[C@@]1(C)O[C@@H]21`, the call in experiment [1], in [4], in [8], in experiment [9], in experiment [10] and in [11] was inactive. Besides, the result in [14] and in experiment [20] was inactive. For the same molecule, the Potency in experiment [2] is 16.6 µM (active); in experiment [3], 8.33 µM (active); in experiment [5] it was 9.35 µM (active); in [6], 7.39 µM (active); in experiment [7] it was 16.6 µM (active); in experiment [12], 4.86 µM (active). Moreover, the Potency in experiment [13] is 5.44 µM (active); in experiment [15], 20.9 µM (active); in [16], 15.3 µM (active); in [17], 2.09 µM (active); in [18] it was 1.72 µM (active); in [19] it was 29.5 µM (active).
